Assay [1] in a line: A CellTox Green Cytotoxicity Assay to monitor cytotoxicity in HepG2 cells - 0 hour (AID 1224882). Further: nearly all actives have a fitted effect of over 35% in size. Summed up: (§1)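 Real-time, homogeneous cytotoxicity readout: dead-cell DNA staining by CellTox Green in HepG2 monolayers, fluorescence measured at timed intervals up to 40 h of continuous compound exposure.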
The nature of assay [2]: A CellTox Green Cytotoxicity Assay to monitor cytotoxicity in HepG2 cells - 32 hour (AID 1224883). Further: nearly all actives have a fitted effect of over 50% in size. Further: potency means the concentration at half of the fitted maximal effect. Summed up:
as §1

Assay [3] is described as follows: A CellTox Green Cytotoxicity Assay to monitor cytotoxicity in HEK293 cells - 8 hour (AID 1224884). Further: nearly all actives have a fitted effect of over 35% in size. Summed up: (§2)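 Cytotoxicity was tracked continuously in HEK293 cells by a DNA-binding dye excluded from viable cells. Compounds were transferred in DMSO 5 h after seeding; fluorescence was recorded at intervals up to 40 h.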
A short description of assay [4]: qHTS RealTime-Glo MT Cell Viability Assay in HepG2 cells - 16 hour (AID 1224885). Further: nearly all actives have a fitted effect of over 50% in size. Summed up: (§3)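 Cells + NanoLuc/prosubstrate dispensed (600 cells/well) → 5 h at 37 C/5% CO2 → compounds in DMSO transferred → 40 h incubation at 37 C, luminescence read at 0, 8, 16, 24, 32, 40 h.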
The nature of assay [5]: qHTS RealTime-Glo MT Cell Viability Assay in HEK293 cells - 24 hour (AID 1224886). Further: top concentration of the series differs between compounds; nearly all actives have a fitted effect of over 50% in size. The gist of the method: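 Tox21 10K qHTS, HEK293, 600 cells/well, RealTime-Glo reagent co-dispensed with cells; 5 h preincubation, compound by pintool, 37 C, luminescence at 0–40 h.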
The nature of assay [6]: qHTS RealTime-Glo MT Cell Viability Assay in HEK293 cells - 8 hour (AID 1224887). Further: top concentration of the series differs between compounds; nearly all actives have a fitted effect of over 50% in size. The gist of the method: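 Nonlytic bioluminescent viability monitoring. HEK293 at 600 cells/well with reagent; 5 h settle; compound transfer by pintool; plates held at 37 C and read at set time points.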
A general note: In qHTS, concentration-response curves come from the screen itself.

The nature of assay [7]: A CellTox Green Cytotoxicity Assay to monitor cytotoxicity in HEK293 cells - 16 hour (AID 1224888). Further: nearly all actives have a fitted effect of over 35% in size. Summed up: as §2
Assay [8] can be described thus: qHTS RealTime-Glo MT Cell Viability Assay in HepG2 cells - 0 hour (AID 1224889). Further: nearly all actives have a fitted effect of over 50% in size. The gist of the method: as §3
Assay [9] can be described thus: qHTS assay to identify small molecule antagonists of the estrogen receptor alpha (ER-alpha) signaling pathway using the BG1 cell line in the presence of 0.1 nM 17-beta-estradiol - cell viability counter screen (AID 1259241). Further: nearly all actives have a fitted effect of over 40% in size. Summed up: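 In this screen, hormone-deprived VM7Luc4E2 cells were seeded at 4,000 per well, dosed with compound and 0.1 nM estradiol final, and incubated 22 hr at 37C and 5% CO2; fluorogenic live-cell protease signal reported viability.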

Assay [10] concerns the target Estrogen receptor (Homo sapiens) (UniProt P03372). The assay is described as follows: qHTS assay to identify small molecule antagonists of the estrogen receptor alpha (ER-alpha) signaling pathway using the BG1 cell line in the presence of 0.1 nM 17-beta-estradiol (AID 1259244). Further: nearly all actives have a fitted effect of over 50% in size. Further: potency means the concentration at half of the fitted maximal effect. The gist of the method: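 After 5 days in hormone-depleted medium (charcoal-stripped serum, no phenol red), VM7Luc4E2 cells were seeded, incubated 24 h, then co-treated with compound and 0.1 nM (final) estradiol for 22 h before luminescence detection.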

Assay [11] can be described thus: qHTS assay to identify small molecule HDAC inhibitors (AID 1259364). Further: top concentration of the series differs between compounds; nearly all actives have a fitted effect of over 45% in size. The gist of the method: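 Homogeneous cell-based luminescent assay of endogenous class I/II HDAC activity; HCT-116 cells, 2 h compound exposure, 30 min HDAC-Glo development at RT.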
A short description of assay [12]: qHTS assay to identify small molecule HDAC inhibitors - cell viability counter screen (AID 1259365). Summed up: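 Measured quantity is CellTiter-Glo luminescence from wild-type HCT-116 cells after compound incubation of 2hr at 37C, 5% CO2; reagent developed 30min at room temperature.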
The nature of assay [13]: qHTS assay to identify small molecule agonists of the sonic hedgehog signaling (Shh) pathway - cell viability counter screen (AID 1259366). Further: nearly all actives have a fitted effect of over 50% in size. Summed up: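 In quantitative high-throughput format, 3T3 Gli1-Luc cells were exposed to compounds for 24hr and multiplexed for viability using CellTiter-Fluor, incubated 1hr at 37C before the fluorescence read.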
Assay [14] can be described thus: qHTS assay to identify small molecule antagonists of the sonic hedgehog signaling (Shh) pathway - cell viability counter screen (AID 1259367). Further: nearly all actives have a fitted effect of over 55% in size. Summed up:
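After a 4 hr settling period, 3T3 Gli1-Luc cells were treated with DMSO-dissolved chemicals and conditioned medium, kept 24 hr at 37C in 5% CO2, and assayed for viability by CellTiter-Fluor fluorescence following 1 hr reagent incubation.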

Assay [15] is described as follows: qHTS assay to identify small molecule agonists of the sonic hedgehog signaling (Shh) pathway (AID 1259368; calls by dose curve;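 further: NIH/3T3-derived 3T3Gli1-Luc cells carrying a stable Gli1-driven firefly luciferase reporter; series mostly up to about 92 µM; nearly all actives have a fitted effect of over 15% in size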). Summed up:
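Steps: seed 3T3 Gli1-Luc cells, incubate 4 hr at 37 C, pin-transfer compounds in DMSO alongside a positive control, incubate 24 hr, add luciferase detection reagent, wait 30 min at room temperature, read luminescence.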

A short description of assay [16]: qHTS assay to identify small molecule antagonists of the sonic hedgehog signaling (Shh) pathway (AID 1259369; calls by dose curve; further: nearly all actives have a fitted effect of over 45% in size; further: potency means the concentration at half of the fitted maximal effect). The gist of the method: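 Inhibition of Shh signalling is measured as reduced Gli1-response-element firefly luciferase output in an NIH/3T3-derived stable reporter clone stimulated with conditioned medium for 24hr.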
A short description of assay [17]: qHTS assay to identify small molecule antagonists of the androgen receptor (AR) signaling pathway using the MDA cell line in the presence of 0.5 nM R1881 - cell viability counter screen (AID 1259242). Further: nearly all actives have a fitted effect of over 45% in size. Summed up:
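Cytotoxicity toward MDA-kb2 cells is measured by CellTiter-Fluor live-cell protease fluorescence after 16 hr compound exposure at 37C in the presence of 0.5 nM R1881 stimulator.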

The target in assay [18] is Androgen receptor (Homo sapiens) (UniProt P10275). Kind of assay: qHTS assay to identify small molecule antagonists of the androgen receptor (AR) signaling pathway using the MDA cell line in the presence of 0.5 nM R1881 (AID 1259243). Further: nearly all actives have a fitted effect of over 50% in size. The gist of the method:
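Steps: seed MDA-kb2 cells, incubate 5 hr at 37C; pin-transfer compounds in DMSO; add R1881 to 0.5 nM final; incubate 16 hr; add ONE-Glo, wait 30 min at room temperature; read luminescence.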

Assay [19] can be described thus: A CellTox Green Cytotoxicity Assay to monitor cytotoxicity in HepG2 cells - 8 hour (AID 1224890). Further: nearly all actives have a fitted effect of over 45% in size. Summed up: as §1

This note sets out measurements from PubChem BioAssay (Tox21).

“And” between values parts separate entries of the source, which are not always exact repeats. Equal values may be shown once. Unmarked numbers belong to inactive results. Inconclusive results are not listed. The source made the active and inactive calls. Unless noted, the call rests on the fitted dose curve; in most records, active means well fitted curve in the direction sought with a large enough effect in the repeat runs; inconclusive means weak or mixed curves; inactive means no such curve, though single readings can be large; an effect the other way counts as inactive or inconclusive.

Sequence of Estrogen receptor (Homo sapiens) (P03372 whole entry, looked up): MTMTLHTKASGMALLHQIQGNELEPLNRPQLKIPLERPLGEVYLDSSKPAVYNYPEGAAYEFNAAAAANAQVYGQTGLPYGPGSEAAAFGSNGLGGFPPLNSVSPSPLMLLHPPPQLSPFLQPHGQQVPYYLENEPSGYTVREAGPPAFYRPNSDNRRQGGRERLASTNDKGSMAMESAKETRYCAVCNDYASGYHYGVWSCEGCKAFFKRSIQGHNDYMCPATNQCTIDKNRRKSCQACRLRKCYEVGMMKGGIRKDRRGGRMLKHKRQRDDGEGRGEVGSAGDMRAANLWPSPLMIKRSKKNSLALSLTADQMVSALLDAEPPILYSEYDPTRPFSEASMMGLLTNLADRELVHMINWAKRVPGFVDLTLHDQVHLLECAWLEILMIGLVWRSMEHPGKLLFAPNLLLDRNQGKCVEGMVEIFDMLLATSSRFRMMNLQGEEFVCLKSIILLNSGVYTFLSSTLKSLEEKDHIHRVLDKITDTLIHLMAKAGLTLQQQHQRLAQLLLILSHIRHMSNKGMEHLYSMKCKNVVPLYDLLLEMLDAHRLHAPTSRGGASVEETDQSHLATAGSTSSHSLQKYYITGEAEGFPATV
Sequence of Androgen receptor (Homo sapiens) (P10275 whole entry, looked up): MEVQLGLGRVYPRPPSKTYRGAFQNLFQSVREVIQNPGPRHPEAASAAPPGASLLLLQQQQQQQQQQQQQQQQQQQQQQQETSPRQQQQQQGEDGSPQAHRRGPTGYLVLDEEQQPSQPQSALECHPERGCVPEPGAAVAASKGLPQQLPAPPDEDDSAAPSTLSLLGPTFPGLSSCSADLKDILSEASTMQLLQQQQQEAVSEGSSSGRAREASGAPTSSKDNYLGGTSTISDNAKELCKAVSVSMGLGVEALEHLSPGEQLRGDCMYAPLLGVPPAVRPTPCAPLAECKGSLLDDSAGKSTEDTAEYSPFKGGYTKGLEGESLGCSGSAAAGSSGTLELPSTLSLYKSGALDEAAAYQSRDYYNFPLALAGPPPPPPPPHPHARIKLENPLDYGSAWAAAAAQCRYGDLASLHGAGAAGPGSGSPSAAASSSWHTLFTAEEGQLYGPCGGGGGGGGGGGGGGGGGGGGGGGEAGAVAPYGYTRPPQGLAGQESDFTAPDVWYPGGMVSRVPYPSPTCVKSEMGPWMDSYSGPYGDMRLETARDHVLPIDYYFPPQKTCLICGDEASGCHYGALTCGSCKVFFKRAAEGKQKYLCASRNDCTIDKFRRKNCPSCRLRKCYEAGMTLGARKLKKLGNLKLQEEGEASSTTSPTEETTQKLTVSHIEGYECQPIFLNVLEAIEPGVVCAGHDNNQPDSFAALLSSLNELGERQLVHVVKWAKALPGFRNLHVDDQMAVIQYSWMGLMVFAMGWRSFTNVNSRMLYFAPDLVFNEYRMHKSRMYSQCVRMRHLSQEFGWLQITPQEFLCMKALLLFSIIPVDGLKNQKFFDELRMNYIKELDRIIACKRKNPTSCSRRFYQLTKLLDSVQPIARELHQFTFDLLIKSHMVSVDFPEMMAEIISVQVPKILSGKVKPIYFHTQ

Consider `CCc1cccc(CC)c1N(COC)C(=O)CS(=O)(=O)O`, for which the Potency result in [1], in [2], in [3], in [4], in assay [5] and in assay [6] was “inactive” throughout. Further, the Potency entry in assay [7], in assay [8], in assay [9], in [10], in assay [11] and in assay [12] was “inactive” throughout. For the same compound, the Potency entry in assay [13], in assay [14], in assay [15] and in assay [16] was “inactive” throughout.
With `Cc1occc1SSc1ccoc1C`, the Potency result in assay [1], in assay [3], in [4], in [5], in [6] and in assay [7] was “inactive” in each case. Also, the Potency entry in assay [8], in assay [9], in assay [17], in assay [12], in [13] and in assay [14] was “inactive” in each case. Besides, the Potency result in assay [15] is “inactive”. Besides, the Potency in assay [2] was 54.9 µM (active).
For `OCCCc1cccnc1`, the Potency result in [1], in assay [2], in assay [3], in assay [4], in assay [5] and in assay [6] was “inactive” throughout. Moreover, the Potency entry in assay [7], in [8], in assay [9], in assay [17], in [18] and in [10] was “inactive” throughout. Also, the Potency result in assay [11], in assay [12], in [14], in assay [15] and in assay [16] was “inactive” throughout.
With `O=Nc1ccc(NO)cc1`, the Potency result in assay [1], in [2], in assay [3], in assay [4], in assay [5] and in [6] was “inactive” throughout. The Potency entry in assay [7], in [8], in assay [19], in assay [17] and in [12] was “inactive” throughout. For the same compound, the results for the Potency in assay [10] and in [16] were 50.5 µM (active) and 14.2 µM (active), respectively.
On to `CC(C)(c1cc(Br)c(O)c(Br)c1)c1cc(Br)c(O)c(Br)c1`, for which the Potency entry in [1], in assay [2], in assay [3], in assay [4], in assay [5] and in [6] was “inactive” throughout. For the same compound, the Potency result in assay [7], in assay [8], in assay [19], in [17], in [12] and in assay [13] was “inactive” each time. The Potency entry in assay [14] and in [15] was “inactive” in each case. In addition, in [16], the Potency was 60.9 µM (active) and 64.9 µM (active).
As to `CC(C)=C1CC[C@@H](C)CC1=O`, the Potency result in assay [1], in assay [2], in assay [3], in assay [4], in assay [5] and in [6] was “inactive” throughout. Also, the Potency entry in [7], in assay [8], in assay [19], in assay [17], in assay [10] and in [11] was “inactive” each time. Moreover, the Potency entry in assay [12], in [13], in assay [14], in assay [15] and in [16] was “inactive” in each case.
Consider `C=CC(=C)CCC=C(C)C`, for which the Potency result in [1], in assay [2], in [3], in [4], in assay [5] and in [6] was “inactive” each time. In addition, the Potency entry in assay [7], in assay [8], in assay [19], in assay [9], in assay [12] and in [14] was “inactive” each time. Besides, the Potency entry in [15] and in assay [16] was “inactive” throughout.
Take `CC(C)=CC1CC(C)CCO1` (configuration not stated): the Potency result in [1], in [2], in assay [3], in assay [4], in [5] and in assay [6] was “inactive” throughout. Also, the Potency result in assay [7], in [8], in [9], in [17], in assay [10] and in [11] was “inactive” in each case. The Potency entry in [12], in [14], in assay [15] and in [16] was “inactive” each time.
